From ChEMBL document CHEMBL3433997, “St. Jude Leishmania screening dataset” (2016)

Assays:
Format in all cases: functional
[1] = target: Solute carrier family 2, facilitated glucose transporter member 1 (Homo sapiens) (UniProt P11166); assay: ST_JUDE_LEISH: Cytotoxicity at 2uM final concentration against transgenic Leishmania Mexicana promastigotes LmGLUT1 that are glucose transport deficient and complemented with the human glucose transporter GLUT1. Activity is measured by DNA content using SYBR green in vitro
Chain of Solute carrier family 2, facilitated glucose transporter member 1 (Homo sapiens) (P11166 whole entry): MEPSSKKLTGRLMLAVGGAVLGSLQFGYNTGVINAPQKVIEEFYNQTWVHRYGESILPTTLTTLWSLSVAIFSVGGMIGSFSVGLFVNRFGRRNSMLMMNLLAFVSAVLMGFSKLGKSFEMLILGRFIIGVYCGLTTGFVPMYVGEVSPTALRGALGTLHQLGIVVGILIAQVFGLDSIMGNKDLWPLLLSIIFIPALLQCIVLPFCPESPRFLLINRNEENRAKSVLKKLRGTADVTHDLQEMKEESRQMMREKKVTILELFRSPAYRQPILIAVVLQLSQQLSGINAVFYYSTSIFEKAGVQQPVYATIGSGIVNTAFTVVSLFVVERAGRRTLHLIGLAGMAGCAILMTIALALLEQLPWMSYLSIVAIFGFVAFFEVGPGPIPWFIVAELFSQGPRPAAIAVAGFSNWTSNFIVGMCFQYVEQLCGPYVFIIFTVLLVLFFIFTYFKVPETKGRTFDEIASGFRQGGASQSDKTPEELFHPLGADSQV

[2] = target: Hexose transporter 1 (Plasmodium falciparum) (UniProt O97467); assay: ST_JUDE_LEISH: Cytotoxicity at 2uM final concentration against transgenic Leishmania Mexicana promastigotes LmPfHT that are glucose transport deficient and complemented with the Plasmodium falciparum hexose transporter. Activity is measured by DNA content using SYBR green in vitro
[3] = target: Glucose transporter (Leishmania mexicana) (UniProt O61059); assay: ST_JUDE_LEISH: Cytotoxicity at 2uM final concentration against transgenic Leishmania Mexicana promastigotes LmGT2 that are glucose transport deficient and complemented with the L. Mexicana glucose transporter 2. Activity is measured by DNA content using SYBR green in vitro

| SMILES | inhibition [1] | inhibition [2] | inhibition [3] |
| --- | --- | --- | --- |
| Cc1nc(-c2cccc(Nc3nccc(NCC(O)c4ccc(C(F)(F)F)cc4)n3)c2)cs1 (centres undefined) | 1.28% | 1.67% | -0.68% |
| O=C(c1ccccc1NN=C1C(=O)N(c2ccccc2)N=C1c1ccccc1)N1CCOCC1 | -1.67% | 1.67% | 8.03% |
| COc1ccc2[nH]c(-c3ccccc3)cc(=NN=Cc3ccncc3)c2c1 | 3.48% | 3.17% | 5.54% |
| COc1cccc2c(NN=Cc3cccc(Cl)c3)ccnc12 | 0.32% | -3.77% | 1.77% |
| Cn1nccc1C(=O)NCCNCc1cccc(-c2ccc(-c3nc4ccccc4[nH]3)cc2)c1 | 0.23% | 0.79% | -1.98% |
| COc1cccc(Cn2ccc3c4c(N)nc(N)nc4ccc32)c1 | 94.3% | 96% | 85.1% |
| CC1=C(C(=O)Nc2cc3cn[nH]c3cc2F)C(c2cccc(O)c2F)CC(=O)N1 (centres undefined) | -2.25% | -3.23% | 0.72% |
| CN(C)Cc1cccc(-c2ccc(NC(=O)c3ccc4c(=O)n(Cc5cnn(C)c5)cnc4c3)cc2)c1 | 1.78% | 2.88% | 4.86% |
| Nc1ncc(-c2cccc(CCN3CCOCC3)c2)cc1-c1nc2cc(Br)ccc2[nH]1 | 14% | 9.95% | 11.8% |
| OC(COCc1ccc(-c2ccccc2)cc1)CN1CCCCC1 (centres undefined) | 2.72% | 1.99% | 3.58% |
| COc1ccc(CNCc2ccc(F)cc2)cc1-c1ccc(S(=O)(=O)NCCN2CCCC2)s1 | 2.3% | 3.11% | 5.96% |
| CN(CCCc1c[nH]c2ccccc12)CC1CCN(C(=O)/C=C/c2ccc(Cl)c(Cl)c2)CC1 | -3.42% | -1.25% | -1.38% |
| CC1CCC(NC(=O)c2nn(-c3ccc(Cl)cc3)c(=O)c3ccccc23)CC1 (centres undefined) | 1.52% | 1.39% | -0.26% |
